ELG1 DNA repair – blocks ELG1-dependent DNA repair in HEK293T cells | AID 504467 | Potency, µM (highest dose often 46.1 µM), inactives show top-dose activity change, negative = inhibition, actives largely listed as inhibitors | HEK293T ELG1-luciferase reporter, luminescence, 16 h; DNA damage induced by 5-fluorouridine | 2.3% of 330,000 active; also: potency is read from the fitted curve at half-maximal effect; nearly all actives have a fitted effect of over 55% in size
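Step one: seed 2,000 cells per well. Step two: pin-transfer compound or DMSO alongside 5-fluorouridine. Step three: incubate 16 hr, 37 °C, 5% CO2. Step four: add ONE-Glo, wait 30 min, read luminescence.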
RORg inh – ROR gamma (mouse) transcription inhibition; P51450; Drosophila S2 Gal4-RORgamma UAS-luciferase reporter, 20 h; Potency, µM (titrated, usually from 53.6 µM), inactives show top-dose activity change, negative = inhibition, most hits filed as inhibitors; 5.4% of 310,000 active; AID 2551; also: potency is read from the fitted curve at half-maximal effect; nearly all actives have a fitted effect of over 60% in size
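Drosophila S2 cells stably expressing Gal4-DBD/mouse RORγ fusion under metallothionein promoter plus UAS-luciferase; compound 1 h, then 700 uM CuSO4 induction for 20 h at ambient temperature; inhibition read as reduced luminescence.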
FBPA coupling cs – counter-screen for Giardia aldolase inhibitors: coupling enzyme system; coupling enzyme system counterscreen, AmpLite Red fluorescence; activity change, negative = inhibition, % at 58.2 µM, hits read low; 0.67% of 290,000 active; AID 2472; in the data active = activity change below about -30%
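First, compound is pin-transferred into glyceraldehyde-3-phosphate coupling-enzyme reagent at 57.5 uM final and held 10 min at RT. Next, substrate, coupling system and AmpLite Red are added. After 20 min RT, fluorescence (525/598 nm) is read.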
TSHR antag – human thyrotropin receptor antagonism; activity change, negative = inhibition, % at 11.5 µM; P16473; TSHR-expressing cells, TSH-stimulated cAMP HTRF, 2 h; active compounds read low; 0.2% of 330,000 active; AID 504810;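 active = activity change below a set negative limit, meaning inhibition stronger than a set level, cut at about -70% in these data; inconclusive = activity change between two set negative limits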
Target sequence (P16473 whole entry, looked up): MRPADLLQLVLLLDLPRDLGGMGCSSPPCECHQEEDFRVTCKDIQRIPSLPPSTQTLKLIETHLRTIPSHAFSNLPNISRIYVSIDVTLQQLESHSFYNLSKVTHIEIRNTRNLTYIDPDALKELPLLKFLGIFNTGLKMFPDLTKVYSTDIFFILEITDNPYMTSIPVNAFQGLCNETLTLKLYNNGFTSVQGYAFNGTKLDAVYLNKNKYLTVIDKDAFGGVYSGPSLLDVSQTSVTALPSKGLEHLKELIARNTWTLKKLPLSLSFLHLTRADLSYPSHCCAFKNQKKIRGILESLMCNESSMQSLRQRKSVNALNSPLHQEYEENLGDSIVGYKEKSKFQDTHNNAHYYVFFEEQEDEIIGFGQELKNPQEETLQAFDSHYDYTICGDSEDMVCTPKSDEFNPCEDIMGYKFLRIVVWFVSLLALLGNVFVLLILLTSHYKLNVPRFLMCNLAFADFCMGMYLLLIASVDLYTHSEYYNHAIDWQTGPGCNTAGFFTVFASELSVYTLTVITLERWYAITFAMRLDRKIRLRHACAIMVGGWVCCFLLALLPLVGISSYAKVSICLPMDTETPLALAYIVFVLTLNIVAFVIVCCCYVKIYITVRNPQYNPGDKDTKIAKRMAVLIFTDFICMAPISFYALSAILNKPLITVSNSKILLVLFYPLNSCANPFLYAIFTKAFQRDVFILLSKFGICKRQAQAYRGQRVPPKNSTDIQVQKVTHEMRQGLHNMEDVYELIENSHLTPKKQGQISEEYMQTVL
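Cell-based HTRF cAMP assay; TSHR cells + compound, TSH EC80 (4nM final), 2 h, 37 deg C. Lysis with anti-cAMP cryptate and cAMP-d2, 30 min RT, read 665/620 nm.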
VP16 counter – Gal4-VP16 reporter inhibition counter-screen; Drosophila S2 Gal4-VP16 UAS-luciferase, luminescence, 20 h; 3.5% of 310,000 active; AID 2546; Potency, µM (doses to about 53.6 µM), for the others: at the top dose activity, negative = inhibition, actives largely listed as inhibitors;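 also: Gal4-VP16 expression switched on by copper sulfate through the metallothionein promoter; potency is read from the fitted curve at half-maximal effect; nearly all actives have a fitted effect of over 50% in size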
* marks the source's active call; other numbers are inactive results; ? = inconclusive; / = no result shown; [ ] = remark or other dose. Hits are enriched below; roughly 8% of the tested compounds scored in any of these assays. Unless noted, calls follow the shape of the dose curve; as a rule, active = well fitted curve in the direction sought with a large enough effect; inconclusive = small, poorly fitted or top-dose-only effect, or another doubt; inactive = no such curve, though single readings can be large; an effect the other way counts as inactive or inconclusive. % is scaled to controls: 0 for no effect and ±100 for the full control effect.

SMILES	ELG1 DNA repair	RORg inh	FBPA coupling cs	TSHR antag	VP16 counter
CNC(=S)N(CCc1c(C)[nH]c2ccc(OC)cc12)Cc1cc(OC)c(OC)c(OC)c1	?	16.9%	-4.4	1.0	-7.6%
O=C(/C=C/c1ccc(Cl)cc1)Nc1nccs1	?	8.91µM*	-2.6	10.4	-5.2%
Cc1nn(C)c(C)c1CN(Cc1nc(CCC(C)C)no1)C(C)C	?	7.08µM*	-1.6	-15.4	3.98µM*
OCC[C@H]1C[C@H](O)[C@@H](O)[C@]2(OCc3ccccc32)O1	10.2%	/	/	2.5	/
COc1cccc(-c2nnc(SCC(=O)NC3CCS(=O)(=O)C3)n2C)c1 (stereo unspecified)	13.6%	/	/	12.5	/
CC(C)(C)C1CCC2(CC1)C(Nc1cccc(C(F)(F)F)c1)=NC(=S)N2CC#N (stereo unspecified)	2.1%	17.8µM*	-0.2	1.1	12.6µM*
Cc1ccc(S(=O)(=O)N(C)C)cc1NC(=O)c1cncc(Br)c1	14.6µM*	10µM*	-17.2	15.7	2.51µM*
C(=N\Nc1ncnc2ccccc12)/c1ccccc1	?	2.51µM*	-4.3	-2.8	1µM*
NC(=O)c1c(NC(=O)C(=O)N2CCOCC2)sc2c1CCC2	26.8%	28.1%	-0.2	-4.4	18.5%
COc1ccccc1NC(=O)CCCCCN1C(=O)c2cccc([N+](=O)[O-])c2C1=O	-2.0%	-0.5%	1.7	-8.2	1.9%
Fc1ccccc1NC(=S)N(CCN1CCCCCC1)Cc1cccs1	?	12.0%	-3.2	13.6	-3.4%[10 µM]
C=C[C@@H](C)[C@](C)(O)c1ccccc1	/	-12.0%	1.6	/	3.6%
N=c1c2c(-c3ccccc3)c(-c3ccccc3)n(Cc3ccco3)c2ncn1Cc1ccco1	-3.6%	?	3.7	-14.2	28.2µM*
Cc1ccc(-c2csc(N(CCCN(C)C)C(=O)c3ccco3)n2)cc1	-6.5%	0.631µM*	-1.3	11.4	3.55µM*
COCCSc1ccccc1C(=O)N1CCc2ccccc21	1.6%	-3.3%	-3.5	-7.8	-4.5%
Cc1cccc(-c2noc(-c3cc4ccccc4oc3=O)n2)c1	?	0.891µM*	0.2	17.9	?
CCn1ncc(Cl)c1C(=O)Nc1ccc2c(c1)CCC2	?	26.1%	-0.3	-14.0	0.2%
CCCc1ccc(-c2cc(C(=O)N/N=C/c3ccc([N+](=O)[O-])o3)c3ccccc3n2)cc1	?	7.08µM*	-0.8	-1.3	8.91µM*
O=C1CS/C(=N/N=C/c2ccncc2)N1	5.2%	-8.9%	0.0	-4.0	2.8%
Cc1oc(-c2ccccc2Cl)nc1CN1CCCC1c1ccc(F)cc1 (stereo unspecified)	-12.3%	11.2µM*	-1.0	20.6	-11.5%
COc1ccc(NC(=O)CSc2cccc3cccnc23)c(OC)c1	8.0%	-10.6%[10 µM]	-0.2	-10.3	-5.1%
COc1ccccc1C(=O)NCC(=O)N/N=C/c1cc(Br)ccc1OC(=O)/C=C\c1ccco1	-23.7%	3.55µM*	-8.2	1.0	7.08µM*
COCCCNC(=O)c1ccc2c(=O)n(C3CCCC3)c(=S)[nH]c2c1	?	14.1µM*	10.1	5.1	?
Cc1ccc(-c2nc(-c3ccncc3)no2)cc1C	?	8.91µM*	3.9	11.3	?
COc1c(OC(C)=O)ccc(/C=C/c2ccc3ccccc3n2)c1[N+](=O)[O-]	?	?	1.2	-5.3	?
SMILES	ELG1 DNA repair	RORg inh	FBPA coupling cs	TSHR antag	VP16 counter
CCOc1ccc(C(=O)Nc2cc(-c3nc4ccccc4[nH]3)ccc2Cl)cc1[N+](=O)[O-]	?	-19.7%	3.5	3.0	-24.2%
CN(C)CCCN(C(=O)c1ccc2c(c1)CCCC2)c1nc2c(F)cccc2s1	?	?	-37.0*	-3.5	-88.5%
C=CCn1c(C)cc(C(=O)CSc2nc3ccccc3[nH]2)c1C	?	10µM*	0.0	-36.9	12.6µM*
CN(CC(=O)Nc1cccc(F)c1)C(=O)c1ccc(-c2cccc(C(F)(F)F)c2)o1	0.291µM*	/	/	-30.0	/
O=C(CCCCl)NC(=S)Nc1ccc(N2CCOCC2)cc1	?	2.24µM*	1.6	5.9	?
Nc1cccc2c1C(=O)N(C(=O)/C=C/c1cccc(F)c1)C2=O	0.0%	?	-0.7	9.0	22.4µM*
CC12CCC(=O)N1C(C(=O)N1CCN(S(=O)(=O)c3cccc(C(F)(F)F)c3)CC1)CS2 (stereo unspecified)	0.0%	/	/	-3.8	/
O=c1c(Cl)c(Cl)cnn1-c1ccccc1	18.4µM*	10µM*	-5.3	-6.2	11.2µM*
CCCN1CCc2c(sc(NC(=S)NC(=O)c3ccccc3)c2C#N)C1	?	8.0%	0.6	-3.6	-9.2%[10 µM]
Cc1ccc(-c2n[nH]c(=S)n2/N=C/c2c(C)[nH]n(-c3ccccc3)c2=O)cc1	-14.7%	10µM*	-1.4	-8.2	-26.2%
COc1ccc(-c2ccc(C(c3c(C)[nH][nH]c3=O)c3c(C)[nH][nH]c3=O)o2)c([N+](=O)[O-])c1	?	-0.6%	-49.4*	-2.3	-0.4%
CCCn1c(-c2ccc(F)cc2)nc2c(N3CCN(CCn4ccnc4)CC3)nc(C)nc21	/	-18.2%	1.9	/	6.5%
O=S(=O)(Nc1ccccc1F)c1cccc(NC(=S)NCCN2CCOCC2)c1	0.0%	/	/	-2.8	/
Cc1onc(-c2ccccc2Cl)c1C(=O)Nc1ccc(OCC(=O)N2CCOCC2)cc1	9.2µM*	-9.0%	3.6	3.0	-7.5%
O=C(COc1ccc(/C=N/NC(=O)c2cc3ccccc3o2)cc1Br)Nc1ccccc1	?	3.16µM*	0.4	39.7	2.24µM*
CCn1c(=O)c(CCC(=O)N2CCN(c3ccccn3)CC2)c(C)c2c(C)nn(-c3ccccc3)c21	16.4µM*	-17.0%	/	-7.3	1.4%
CCOC(=O)C1CCN(C(=O)Nc2ccc3nc(-c4ccco4)c(-c4ccco4)nc3c2)CC1	?	?	-44.6*	2.2	29.5%
CC(=O)Nc1ccc(NC(=S)Nc2ccc(Br)cc2)cc1	?	-22.2%	0.9	15.4	1.3%
Cc1ccccc1Cn1c(O)c(N=NC(=S)Nc2ccccc2F)c2ccccc21	5.8µM*	2.51µM*	-0.8	1.9	?
O=C1C2CCCCC2C(=O)N1c1cccc(OS(=O)(=O)c2ccccc2)c1 (stereo unspecified)	0.8%	33.8%	-0.2	-12.8	0.9%
CC(C)Cn1c(Cc2ccccc2)n[nH]c1=S	?	4.47µM*	2.5	48.1	0.0%
Cn1nccc1C(=O)Nc1ccc(S(=O)(=O)N2CCCC2)cc1	-19.6%	3.2%	/	6.1	-7.7%
COc1cccc(NC(=S)N2C3CCCC2CC(NC(=O)C2CC2)C3)c1 (stereo unspecified)	2.3%	0.2%	1.6	24.3	-14.8%
O=C(NC(=S)Nc1ccccc1Cl)c1cncc(Br)c1	?	2.51µM*	-1.3	2.0	4.47µM*
CCc1nnc(NC(=O)c2nc(S(=O)(=O)Cc3cccc(C)c3)ncc2Cl)s1	?	12.6µM*	4.7	-32.5	7.94µM*
CCOC(=O)c1ccccc1NC(=O)Cc1ccc(S(=O)(=O)N2CCCC2)s1	25.9µM*	/	/	-20.5	/
O=c1c(CCc2ccccc2)nc2cnc(N3CCNCC3)nc2n1Cc1ccc(F)cc1	/	4.47µM*	-0.2	/	?
Cc1nn(Cc2ccc(Cl)cc2)c(C)c1NC(=O)c1cc(-c2ccc3c(c2)OCO3)on1	18.4µM*	15.2%	3.0	-7.9	-14.1%
